In this assay the test system is Trypanosoma brucei. Put plainly: Trypanosoma brucei 72 hour study. Type of assay: functional, organism-based. Also noted: scale not given: in the data most compounds retested in dose-response had high values.

The structures appear in SMILES notation. Out of some 66,000 compounds screened, about 960 (1.5%) showed an effect of 50% or more. This is one part of a sample in which strong results are shown more often than they occur.

Turning to `Cc1noc(CN2C[C@H]3CC[C@@H]2CN(C2Cc4ccccc4C2)C3)n1`, the “Percent Effect” value (30 µM, 30.03 µM) is recorded as 16.7%.
Consider `CC(=O)Nc1nc(C2CCN(C(=O)c3cccnc3)CC2)cs1`, for which, where the note is “30 µM, 30.03 µM”, the “Percent Effect” value is on record as 31.28%.
With `Cc1noc(C)c1CN1CCc2ncnc(-c3ccc(F)cc3)c2CC1.O=C(O)C(F)(F)F`, for the setting “30.3 µM, […]”, the “Percent Effect” value is on record as -81.82%.
On to `CCS(=O)(=O)NCCNc1cc(-n2cccc2)ncn1`, for which the “Percent Effect” value (30.3 µM, […]) is given as 14.19%.
Still for that read-out and setting: to `O=S(=O)(NCCNc1cc(-n2cccc2)ncn1)c1cccs1` belongs 16.28%.
The same measure, in the same setting: to `Cc1ccc(S(=O)(=O)NCCNc2cc(-n3cccc3)ncn2)c(C)c1` belongs 53.4%; to `CNC(=O)CN1CCCC12CCN(C(=O)c1cccc(F)c1)CC2.O=C(O)C(F)(F)F`, -1.054%; to `O=C(NCc1ccco1)[C@H]1C[C@@H]2CCN(c3nncs3)C[C@H]2O1.O=C(O)C(F)(F)F`, -27.54%.
In the case of `COc1ccccc1NCC(=O)NCc1scnc1C`, for the setting “30 µM, 30.03 µM”, the “Percent Effect” value is recorded as -18.47%.
On to `COc1cc2nc(NCc3cc(C)on3)nc(N)c2cc1OC`, for which the “Percent Effect” value (30.3 µM, […]) is recorded as -6.228%.
With `COc1cc2nc(NCc3scnc3C)nc(N)c2cc1OC`, the “Percent Effect” value (30.3 µM, […]) worked out at 86.68%.
Same read-out and setting: to `COCCN1CCc2cc(C(=O)O)c(NCC3CC3)nc2CC1.O=C(O)C(F)(F)F.O=C(O)C(F)(F)F` belongs -92.37%; to `CCCn1nccc1C(=O)Nc1ncc(C)s1`, 83.34%.
On to `CCn1nccc1C(=O)Nc1nc(C)c(C(C)=O)s1`, for which, where the note is “30.3 µM, […]”, the “Percent Effect” value is given as -2.793%.
For the compound `CCCn1nccc1C(=O)Nc1nc(C)c(C)s1`, the “Percent Effect” value (30.3 µM, […]) came to 41.43%.
As to `COCC1CC2(CCN(Cc3ccco3)CC2)CN1C(C)C.O=C(O)C(F)(F)F.O=C(O)C(F)(F)F` (stereo not drawn), the “Percent Effect” value (30 µM, 30.03 µM) was found to be 42.98%.
In the case of `COc1cc(N2CCCC(c3nccn3Cc3cscn3)C2)nc(N)n1` (stereo not drawn), the “Percent Effect” value (30 µM, 30.03 µM) was 59%.
On the same count and under the same terms, to `COCCn1ccnc1C1CCCN(c2cc(OC)nc(N)n2)C1` (stereo not drawn) belongs -68.81%.
On the same count and under the same terms, to `COc1cc(N2CCCC(c3nccn3CCN(C)C)C2)nc(N)n1` (stereo not drawn) belongs 42.15%.
As for `Cc1cccn2cc(CNCc3cccc4c3OCCCO4)nc12`, the “Percent Effect” value (30.3 µM, […]) came to 17.5%.
As for `CCC[C@]12CN3C[C@](CCC)(CN(C1)C3c1[nH]c(=O)[nH]c(=O)c1C)C2=O` (stereo partly drawn), under “30 µM, 30.03 µM”, the “Percent Effect” value is given as -52.93%.
On to `CCc1noc(C2CCCCN2C(=O)c2cc(C)n(C)n2)n1` (stereo not drawn), for which the “Percent Effect” value (30.3 µM, […]) was -3.284%.
As to `Cc1csc(C2CCCCN2C(=O)c2cc(C(C)C)[nH]n2)n1` (stereo not drawn), under “10 µM”, the “Percent Effect” value is reported as -49.47%.
As to `CC(C)c1n[nH]c(C(=O)Nc2ccnn2C(C)C)c1Br`, for the setting “30 µM, 30.03 µM”, the “Percent Effect” value is listed as -7.131%.
As for `CC(C)c1n[nH]c(C(=O)NC(C)c2ccncc2)c1Br` (stereo not drawn), the “Percent Effect” value is listed as 20.51% (30.3 µM, […]) and -71.89% (10 mM, 10 mM as filed; unlikely as a test dose).
With `CC(C)c1n[nH]c(C(=O)Nc2cc[nH]n2)c1Br`, the “Percent Effect” value (30 µM, 30.03 µM) is -42.25%.
On to `COc1ncccc1NC(=O)c1[nH]nc(C(C)C)c1Br`, for which the “Percent Effect” value (30 µM, 30.03 µM) is on record as 7.14%.
With `Cc1cccc(NC(=O)c2[nH]nc(C(C)C)c2Br)n1`, the “Percent Effect” value (30.3 µM, […]) came out at 56.85% and the “Percent Effect” value (10 mM, 10 mM as filed; unlikely as a test dose) is reported as 8.768%.
The matching figures for `CC(C)c1n[nH]c(C(=O)Nc2ccccn2)c1Br`: 50.04% and -45.45%.
`COc1ccccc1NC(=O)c1[nH]nc(C(C)C)c1Br`: the “Percent Effect” value (30 µM, 30.03 µM) is reported as -9.686%.
Still for that read-out and setting: in the case of `CC(C)c1n[nH]c(C(=O)Nc2ccncc2)c1Br` it was -10.71%.
As to `Cc1ccnc(NC(=O)c2[nH]nc(C(C)C)c2Br)c1`, the “Percent Effect” value runs as follows: (30.3 µM, […]) 57.19%; (10 mM, 10 mM as filed; unlikely as a test dose) -20%.
`CCOC[C@]12COC[C@H]1CN(Cc1ccc(F)c(F)c1)C2.O=C(O)C(F)(F)F`: under “30.3 µM, […]”, the “Percent Effect” value was determined as 6.986%.
Regarding `CS(=O)(=O)N[C@H]1CN(C(=O)c2cscn2)[C@@H]2CCCO[C@H]12`, the “Percent Effect” value (30 µM, 30.03 µM) turned out to be 28.48%.
Regarding `CNC(=O)[C@H]1C[C@@H]2CN(C(=O)c3ccccn3)C[C@@H]2N1S(C)(=O)=O.O=C(O)C(F)(F)F`, the “Percent Effect” value (30.3 µM, […]) is given as -16.02%.
For the compound `CN1CCCC(CCC(=O)NCCc2nnc(N)s2)C1` (stereo not drawn), the “Percent Effect” value (30 µM, 30.03 µM) is 1.066%.
As to `Cc1ccc(C(=O)N2CCC3(CC2)CCN(CCN(C)C)C3=O)cn1.O=C(O)C(F)(F)F.O=C(O)C(F)(F)F`, the “Percent Effect” value (30.3 µM, […]) was -7.554%.
For `COCc1nc(C(=O)NS(=O)(=O)c2c(C)c(C)cc(C)c2C)cs1`, the “Percent Effect” value (30.3 µM, […]) is -6.08%.
As to `O=C(N1CCOCC1)[C@@]12CCO[C@@H]1CCN(C1CCOCC1)C2.O=C(O)C(F)(F)F`, where the note is “30 µM, 30.03 µM”, the “Percent Effect” value is given as -13.03%.
Still for that read-out and setting: to `CN(C)C(=O)C1OC2(CCN(c3ncc(F)cn3)CC2)c2ccccc21.O=C(O)C(F)(F)F` (stereo not drawn) belongs -1.93%.
`COc1ccc(-c2nnsc2C(=O)N2CCC(C(N)=O)CC2)cc1`: the “Percent Effect” value (30.3 µM, […]) worked out at 7.87%.
In the case of `Cc1ccsc1CN1CC[C@H]2OCC[C@@]2(C(=O)N2CCCO2)C1.O=C(O)C(F)(F)F`, the “Percent Effect” value (30.3 µM, […]) is reported as -14.02%.
As for `N#Cc1cccc(CS(=O)(=O)NCC(O)Cc2ccccc2)c1` (stereo not drawn), the “Percent Effect” value (30 µM, 30.03 µM) is given as -15.65%.
`CCCC(N)CNS(=O)(=O)Cc1cccc(C#N)c1.Cl` (stereo not drawn): the “Percent Effect” value (30.3 µM, […]) is on record as 63.71%.
The same measure, in the same setting: in the case of `Cc1ccccc1C(O)CNS(=O)(=O)Cc1cccc(C#N)c1` (stereo not drawn) it was 7.529%.
With `CCO[C@H]1CO[C@@]2(CCCN(Cc3scnc3C)C2)C1.O=C(O)C(F)(F)F`, the “Percent Effect” value (30 µM, 30.03 µM) is -66.13%.
Still for that read-out and setting: in the case of `Cc1nc(C)n(CC2CCCN2Cc2cn(-c3ccccc3)nn2)n1` (stereo not drawn) it was -3.712%.
For `c1ccc(-n2ccc(CN3CCCC3Cn3cncn3)n2)cc1` (stereo not drawn), the “Percent Effect” value (10 µM) was -54.26%.
In the case of `Cc1nc(C)n(CC2CCCN2Cc2ccccn2)n1` (stereo not drawn), the “Percent Effect” value (30.3 µM, […]) was 5.601%.
Still for that read-out and setting: to `c1ccc(-n2ccc(CN3CCCC3Cn3cccn3)n2)cc1` (stereo not drawn) belongs 99.68%.
Regarding `Fc1cccc(-n2ccc(CN3CCCC3Cn3cccn3)n2)c1` (stereo not drawn), for the setting “10 µM”, the “Percent Effect” value is -58.75%.
As to `Cc1nc(C)n(CC2CCCN2Cc2ccn(-c3ccccc3)n2)n1` (stereo not drawn), the “Percent Effect” value (30.3 µM, […]) was 99.84%.
Consider `O=C(CCN1C[C@@H]2CC[C@H]1C2)N1CCN(c2cccc(Cl)c2)C(=O)C1`, for which, under “30.3 µM, […]”, the “Percent Effect” value is -18.65%.
The same measure, in the same setting: in the case of `CN1CCN(C2COC3(CCN(c4ccc(C#N)cc4)CC3)C2)CC1.O=C(O)C(F)(F)F` (stereo not drawn) it was -31.63%.
For `NC(=O)NCC(=O)N1CCCC(OCc2cccnc2)C1` (stereo not drawn), the “Percent Effect” value (30 µM, 30.03 µM) is -86.17%.
Same read-out and setting: in the case of `O=C(Cn1ccnc1)N1CCCC(OCc2cccnc2)C1` (stereo not drawn) it was -76.95%; in that of `NC(=O)CN1CCC(C(=O)N2CCCC(OCc3cccnc3)C2)CC1` (stereo not drawn), 52.75%; in that of `CCC(NC(=O)CC1CCN(C(C)C)CC1)c1cn2cccnc2n1` (stereo not drawn), -16.96%.
In the case of `CN1[C@@H](C(=O)NCC2CC2)C[C@@H]2CN(Cc3ccsc3)C[C@@H]21.O=C(O)C(F)(F)F.O=C(O)C(F)(F)F`, the “Percent Effect” value (30.3 µM, […]) is recorded as -75.19%.

These data come from ChEMBL document CHEMBL3988442, “University of Dundee, Small-Polar-MMV Screening Library” (2021).
